Our source for the binding signal values is PMC12820563, “FoxP3 forms a head-to-head dimer in vivo and stabilizes its multimerization on adjacent microsatellites”.

Over roughly 16,000 sequences, “rpm ratio (pull-down/input)” has its median near 0.94; the highest 2% begin near 1.7. This is one part of a sample in which the highest values are shown more often than they occur.

The experiment concerns the target T1, MBP-FoxP1dN (Mus musculus, UniProt P58462 326-579).
T1 sequence: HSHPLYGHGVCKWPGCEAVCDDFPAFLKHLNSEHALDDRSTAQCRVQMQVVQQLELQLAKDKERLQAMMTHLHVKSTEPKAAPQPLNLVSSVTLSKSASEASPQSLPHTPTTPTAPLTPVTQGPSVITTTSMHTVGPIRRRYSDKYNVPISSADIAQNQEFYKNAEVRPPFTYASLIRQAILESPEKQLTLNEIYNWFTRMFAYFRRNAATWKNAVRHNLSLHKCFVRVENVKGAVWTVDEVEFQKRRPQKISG
Nature of the experiment: PD-seq (MBP pull-down with sequencing); 20 mM Tris-HCl pH 7.5, 100 mM NaCl, 1.5 mM MgCl2, 0.4 uM protein, 0.1 uM dsDNA library, 30 min, room temperature, amylose pull-down; high values mean tight binding. Particulars: protein: recombinant; tags: His6-MBP; chain copies: 2; dsDNA, one strand shown. In a few lines: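 In Tris pH 7.5 buffer with NaCl and MgCl2, 0.4 µM His6-MBP-tagged mouse FoxP3 or FoxP1 fragment lacking the N-terminus, from E. coli, met 0.1 µM Klenow-filled double-stranded degenerate DNA library for 30 min at room temperature. Three washes on amylose resin followed capture of the complexes, then proteinase K release of DNA, PCR barcoding and Illumina sequencing. Binding is taken as pooled-replicate reads-per-million enrichment of pull-down relative to input.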
With “GATGATTGTTCTCCCAGCTGATGAATTAGTGCGTTCGAGTAAACAAATTTTCCTAATCTTTCTGTTCAAGCGCCATCTAC”, the binding signal is 1.1 RPM ratio (pull-down/input).
With “GATGATTGTTCTCCCAGCTGATGAATTTATATCATCGAGTAAACAAATTTTCCTAATCTTTCTGTTCAAGCGCCATCTAC” the figure was 1.27 RPM ratio (pull-down/input); with “GATGATTGTTCTCCCAGCTGATGAATTTGTTAGTTCGAGTAAACAAATTTTCCTAATCTTTCTGTTCAAGCGCCATCTAC”, 1.78 RPM ratio (pull-down/input).
The result for “GATGATTGTTCTCCCAGCTGATGAATTTCTATTGTCGAGTAAACAAATTTTCCTAATCTTTCTGTTCAAGCGCCATCTAC” reads 1.91 RPM ratio (pull-down/input); that for “GATGATTGTTCTCCCAGCTGATGAATTCTCTTCATCGAGTAAACAAATTTTCCTAATCTTTCTGTTCAAGCGCCATCTAC”, 0.886 RPM ratio (pull-down/input).
With “GATGATTGTTCTCCCAGCTGATGAATTTGATTCCTCGAGTAAACAAATTTTCCTAATCTTTCTGTTCAAGCGCCATCTAC” the figure was 0.839 RPM ratio (pull-down/input); with “GATGATTGTTCTCCCAGCTGATGAATTCAGATATTCGAGTAAACAAATTTTCCTAATCTTTCTGTTCAAGCGCCATCTAC”, 1.01 RPM ratio (pull-down/input).
Turning to “GATGATTGTTCTCCCAGCTGATGAATTTTTTTGCTCGAGTAAACAAATTTTCCTAATCTTTCTGTTCAAGCGCCATCTAC”, the binding signal was 0.948 RPM ratio (pull-down/input).
With “GATGATTGTTCTCCCAGCTGATGAATTTTTGTTTTCGAGTAAACAAATTTTCCTAATCTTTCTGTTCAAGCGCCATCTAC” the figure was 2.71 RPM ratio (pull-down/input); with “GATGATTGTTCTCCCAGCTGATGAATTTTTGTTCTCGAGTAAACAAATTTTCCTAATCTTTCTGTTCAAGCGCCATCTAC”, 0.963 RPM ratio (pull-down/input); with “GATGATTGTTCTCCCAGCTGATGAATTGTTGTGTTCGAGTAAACAAATTTTCCTAATCTTTCTGTTCAAGCGCCATCTAC”, 2.57 RPM ratio (pull-down/input).
The result for “GATGATTGTTCTCCCAGCTGATGAATTCCAAGGATCGAGTAAACAAATTTTCCTAATCTTTCTGTTCAAGCGCCATCTAC” reads 0.795 RPM ratio (pull-down/input); that for “GATGATTGTTCTCCCAGCTGATGAATTGGTCGCGTCGAGTAAACAAATTTTCCTAATCTTTCTGTTCAAGCGCCATCTAC”, 1.03 RPM ratio (pull-down/input); that for “GATGATTGTTCTCCCAGCTGATGAATTTACCGAATCGAGTAAACAAATTTTCCTAATCTTTCTGTTCAAGCGCCATCTAC”, 1.37 RPM ratio (pull-down/input).
With “GATGATTGTTCTCCCAGCTGATGAATTGCGCCATTCGAGTAAACAAATTTTCCTAATCTTTCTGTTCAAGCGCCATCTAC” the figure was 1.14 RPM ratio (pull-down/input); with “GATGATTGTTCTCCCAGCTGATGAATTGTATCTGTCGAGTAAACAAATTTTCCTAATCTTTCTGTTCAAGCGCCATCTAC”, 1.08 RPM ratio (pull-down/input); with “GATGATTGTTCTCCCAGCTGATGAATTTTTTTTCTCGAGTAAACAAATTTTCCTAATCTTTCTGTTCAAGCGCCATCTAC”, 0.756 RPM ratio (pull-down/input).
As to “GATGATTGTTCTCCCAGCTGATGAATTCGGGGCCTCGAGTAAACAAATTTTCCTAATCTTTCTGTTCAAGCGCCATCTAC”, the binding signal was 0.744 RPM ratio (pull-down/input).
On to “GATGATTGTTCTCCCAGCTGATGAATTGGCTATGTCGAGTAAACAAATTTTCCTAATCTTTCTGTTCAAGCGCCATCTAC”, for which the binding signal was 0.854 RPM ratio (pull-down/input).
The result for “GATGATTGTTCTCCCAGCTGATGAATTGGTTGTTTCGAGTAAACAAATTTTCCTAATCTTTCTGTTCAAGCGCCATCTAC” reads 1.45 RPM ratio (pull-down/input); that for “GATGATTGTTCTCCCAGCTGATGAATTCCGTACCTCGAGTAAACAAATTTTCCTAATCTTTCTGTTCAAGCGCCATCTAC”, 0.829 RPM ratio (pull-down/input); that for “GATGATTGTTCTCCCAGCTGATGAATTAAATGCGTCGAGTAAACAAATTTTCCTAATCTTTCTGTTCAAGCGCCATCTAC”, 1.43 RPM ratio (pull-down/input).
Turning to “GATGATTGTTCTCCCAGCTGATGAATTGATTTGATCGAGTAAACAAATTTTCCTAATCTTTCTGTTCAAGCGCCATCTAC”, the binding signal was 1.07 RPM ratio (pull-down/input).
As for “GATGATTGTTCTCCCAGCTGATGAATTTTGAGAATCGAGTAAACAAATTTTCCTAATCTTTCTGTTCAAGCGCCATCTAC”, the binding signal is 0.914 RPM ratio (pull-down/input).
With “GATGATTGTTCTCCCAGCTGATGAATTCGTGTTTTCGAGTAAACAAATTTTCCTAATCTTTCTGTTCAAGCGCCATCTAC” the figure was 2.29 RPM ratio (pull-down/input).
With “GATGATTGTTCTCCCAGCTGATGAATTGGATAGCTCGAGTAAACAAATTTTCCTAATCTTTCTGTTCAAGCGCCATCTAC” the figure was 0.85 RPM ratio (pull-down/input).
With “GATGATTGTTCTCCCAGCTGATGAATTGTTTATGTCGAGTAAACAAATTTTCCTAATCTTTCTGTTCAAGCGCCATCTAC”, the binding signal was 2.77 RPM ratio (pull-down/input).
Regarding “GATGATTGTTCTCCCAGCTGATGAATTTTTTGCCTCGAGTAAACAAATTTTCCTAATCTTTCTGTTCAAGCGCCATCTAC”, the binding signal was 0.956 RPM ratio (pull-down/input).
“GATGATTGTTCTCCCAGCTGATGAATTGTCTCCATCGAGTAAACAAATTTTCCTAATCTTTCTGTTCAAGCGCCATCTAC”: the binding signal was 1.11 RPM ratio (pull-down/input).
The result for “GATGATTGTTCTCCCAGCTGATGAATTGCGCTAGTCGAGTAAACAAATTTTCCTAATCTTTCTGTTCAAGCGCCATCTAC” reads 1.06 RPM ratio (pull-down/input); that for “GATGATTGTTCTCCCAGCTGATGAATTAACAACATCGAGTAAACAAATTTTCCTAATCTTTCTGTTCAAGCGCCATCTAC”, 2.17 RPM ratio (pull-down/input).
The result for “GATGATTGTTCTCCCAGCTGATGAATTCGGTAAATCGAGTAAACAAATTTTCCTAATCTTTCTGTTCAAGCGCCATCTAC” reads 1.22 RPM ratio (pull-down/input).
